Source: PubChem
The list is not random: actives were taken first. Their share in the collection is about 9.9%.
KB-V1 cytotox: qHTS assay for MDR1-selective chemotherapeutics: Primary screen using the drug-selected MDR subline cells KB-V1 | KB-V1 MDR cells viability, CellTiter-Glo, 72 h | Potency, µM (doses to about 46.1 µM), hits mostly cytotoxic | 3.4% of 400,000 active | AID 1347076, 2019; also: nearly all actives have a fitted effect of over 60% in size
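In this primary screen, KB-V1 cells overexpressing P-gp are incubated with library compounds (lowest to highest concentration) for 72 h at 37 degrees C before a luminescent ATP viability read.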
IL1B secr inh: qHTS for Inhibitors of Inflammasome Signaling: IL-1-beta AlphaLISA Primary Screen; 4.7% of 360,000 active; activity change, % at 57.5 µM; THP-1 LPS/ATP IL-1B secretion, AlphaLISA, 16 h; active compounds read low; AID 743279, 2014; in the data active = activity change below about -50%; inconclusive = mostly about -30% to -49%
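THP-1 cells pretreated 1 hr with compounds (up to 57.5 uM final), then stimulated with LPS (250 ng/mL final) plus ATP (1.25 mM final); secreted IL-1B measured by AlphaLISA after 16 hr, decreased signal indicating inhibition.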
KB-3-1 cytotox: qHTS assay for MDR1-selective chemotherapeutics: Primary screen using the parental adenocarcinoma cell KB-3-1. KB-3-1 viability, CellTiter-Glo ATP luminescence, 72 h. Potency, µM (series often up to 46.1 µM), hits mostly cytotoxic. AID 1347075, 2019. 1.4% of 400,000 active; also: nearly all actives have a fitted effect of over 60% in size
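Parental KB-3-1 viability, qHTS format: 72 h compound exposure, 37 °C; CellTiter-Glo; media-only wells and DMSO plates as controls; concentration-effect fits on corrected data.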
MCF10A rerep: A quantitative high throughput screen for small molecules that induce DNA re-replication in MCF 10a normal breast cells. AID 624296, 2012. 2.9% of 350,000 active. Potency, µM (top dose mostly 46.1 µM), actives largely listed as activators. MCF 10A DNA re-replication, Hoechst nuclear intensity, 48 h; also: nearly all actives have a fitted effect of over 50% in size
SW480 rerep: A quantitative high throughput screen for small molecules that induce DNA re-replication in SW480 colon adenocarcinoma cells. 1.8% of 340,000 active. Potency, µM (doses to about 46.1 µM), most hits filed as activators. SW480 DNA re-replication, Hoechst DNA content imaging, 48 h; also: nearly all actives have a fitted effect of over 55% in size
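First, 250 cells per well were seeded. Next, compound or vehicle (23 nL) was pinned in, plates sat 48 hr at 37 C. Finally Hoechst was added for 40 min before fluorescence scanning.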
A number is an active result; – = inactive; ? = inconclusive; · = no result shown; [ ] = another dose, or the depositor's remark. Unless noted, calls follow the shape of the dose curve; as a rule, active = well fitted curve in the direction sought with a large enough effect; inconclusive = small, poorly fitted or top-dose-only effect, or another doubt; inactive = no such curve, though single readings can be large; an effect the other way counts as inactive or inconclusive.

SMILES	KB-V1 cytotox	IL1B secr inh	KB-3-1 cytotox	MCF10A rerep	SW480 rerep
COc1ccc(NC(=O)CN(C)S(=O)(=O)c2ccc3c(c2)CC(C)N3C(C)=O)cc1OC (stereo unspecified)	–	–	–	–	?
Cc1ccc(NC(=O)N2CCCCCC2)cc1C	–	–	–	–	–
CCn1nc(NC(=O)c2cccnc2)c2cc3cccc(C)c3nc21	–	–	–	7.1µM	?
N#C/C(=C\c1cccc(NC(=O)c2ccccc2Cl)c1)C(=O)NCCc1ccccc1	–	-101	?	?	18µM
C=C1C(O)[C@@H]2O[C@]3(CC[C@H](/C=C/C(C)[C@@H]4CC(C)=CC5(O[C@H](C[C@@](C)(O)CO)CCC5O)O4)O3)CC[C@H]2O[C@@H]1C(O)CC(C)[C@H]1OC2(CCCCO2)CCC1C (stereo partly specified)	?	-100	0.021µM	–	?
COc1ccc(-n2cc(CNC3CCN(C)CC3)c(-c3cccc(F)c3)n2)cc1	–	-63	?	21µM	–[1.84 µM]
C=CCN1[C@@H](C(C)C)COCCS1(=O)=O	–	·	–	·	·
O=C(c1ccc(C(F)(F)F)cc1)N1CCC(=O)N(C(COCc2ccc(Cl)cc2)Cc2ccccc2)CC1 (stereo unspecified)	?	-61	?	?	?
CCc1ccccc1NC(=S)N(CCOC)C(C)c1ccco1 (stereo unspecified)	–	–	–	–	–
CCOc1ccc(-c2nnc(SCC(=O)NCCC(C)C)nc2-c2ccc(OCC)c(OC)c2)cc1OC	–	·	–	·	·
CCOc1ccc(N2CC(C(=O)Nc3nnc(CC)s3)CC2=O)cc1 (stereo unspecified)	–	–	–	–	–
COc1ccccc1NC(=O)CSc1nc2ccccc2n1C(C)=O	16.4µM	–	–	–	–
CN(CCc1cn[nH]c1)Cc1nc(C(c2ccccc2)c2ccccc2)no1	–	–	?	–	–
Cc1c(C(=O)NC(C)C)c(-c2ccccc2)nn1-c1ccccc1	20.6µM	–	–	–	–
O=C(O)c1ccc(N/N=C/C=C/c2ccccc2)cc1	–	–	–	14.6µM	–
Cc1cccc(C=CC(=O)c2ccccc2)c1	–	–	?	?	?
CCNC(=O)C1CCCN1S(=O)(=O)c1ccc2ccccc2c1 (stereo unspecified)	–	–	?	–	–
CCCCn1c(=O)[nH]c(=O)c2c1nc(CN1C(=O)c3ccccc3S1(=O)=O)n2CCC	–	–	–	–	–
CC(=O)Oc1c(-c2ccco2)oc2ccccc2c1=O	?	-81.9	–	?	16.4µM
Cc1ccc(NC(=O)CSc2nnc3c(n2)[nH]c2ccccc23)cc1	–	–	–	–	–
Cc1ccc(NC(=O)CNc2ccc(Cl)c(Cl)c2)cc1S(=O)(=O)N(C)C	21µM	–	?	–	·
O=C1C(=Cc2ccco2)CCC1=Cc1ccco1	–	-51	–	?	?
CC12CCC(C(=O)N3CCCc4ccccc43)(CC1=O)C2(C)C (stereo unspecified)	16µM	–	–	–	–
CN(C(=O)c1cccc(NC(=O)Cc2ccc(NC(=O)C3CCCN(C(=O)CCc4ccccc4)C3)cc2)c1)C1CCCC1 (stereo unspecified)	–	–	6.5µM	?	–
Cc1nc2ccc(S(=O)(=O)NCC(=O)N3CCN(c4ccccc4)CC3)cc2s1	–	–	–	–	–
Cc1nc2sc(C(=O)N(C)Cc3ccccc3)c(NC(=O)c3ccccc3)c2c(C)c1Cl	–	·	–	·	·
COc1ccc(-c2cc(=Nc3c(C)n(C)n(-c4ccccc4)c3=O)c3ccccc3o2)cc1	?	–	–	–	–
O=C(CSc1nc2ccccc2[nH]1)Nc1nc(-c2cccc(Br)c2)cs1	?	–	–	–	–
